NadD block: inhibitors of Staphylococcus aureus NadD; purified NadD enzyme, colorimetric absorbance read-out; inhibition, % at 20 µM; 360,000 compounds, 0.78% hits; in the data active means inhibition above about 26%
APOBEC3A inh: blocks human APOBEC3A ssDNA deamination; 330,000 compounds, 0.41% hits; recombinant A3A, FAM/TAMRA ssDNA deamination fluorescence; AID 493011; inhibition, % at 20 µM;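 active means at least 40% inhibition at 20 µM here, with at most 30% in a related deaminase screen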
Target sequence (P31941 whole entry, looked up): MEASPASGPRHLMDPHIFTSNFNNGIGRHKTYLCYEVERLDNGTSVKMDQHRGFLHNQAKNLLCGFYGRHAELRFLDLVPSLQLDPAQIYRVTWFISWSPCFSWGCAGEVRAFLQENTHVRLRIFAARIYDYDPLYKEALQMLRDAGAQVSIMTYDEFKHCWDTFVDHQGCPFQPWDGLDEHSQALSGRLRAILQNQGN
APOBEC3G inh: APOBEC3G (human) deaminase inhibition. AID 493012. inhibition, % at 20 µM. recombinant A3G, ssDNA deamination FAM/TAMRA fluorescence. 330,000 compounds, 0.28% hits. Q9HC16;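 active means inhibition of at least 40% at 20 µM, with no more than 30% in the related APOBEC3A deaminase screen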
Target sequence (Q9HC16 whole entry, looked up): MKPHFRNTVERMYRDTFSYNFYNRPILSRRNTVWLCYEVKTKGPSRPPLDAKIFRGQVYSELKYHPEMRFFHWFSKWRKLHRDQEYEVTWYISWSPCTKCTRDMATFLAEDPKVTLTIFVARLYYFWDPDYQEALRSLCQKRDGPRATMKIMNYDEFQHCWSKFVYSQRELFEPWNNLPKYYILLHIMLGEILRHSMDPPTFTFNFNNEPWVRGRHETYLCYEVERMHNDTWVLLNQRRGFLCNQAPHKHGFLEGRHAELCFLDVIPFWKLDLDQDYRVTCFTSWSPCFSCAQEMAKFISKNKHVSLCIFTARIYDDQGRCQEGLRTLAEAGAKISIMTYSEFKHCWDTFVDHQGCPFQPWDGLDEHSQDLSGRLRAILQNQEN
H9c2 TAG inh: reduces triacylglycerol accumulation in H9c2 cells; Nile Red lipid (TAG) fluorescence; cells loaded with 200 µM oleic acid; 230,000 compounds, 0.66% hits; inhibition, % at 12.5 µM;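 active means pattern-corrected inhibition of lipid staining of at least 50% with the nuclear-stain viability signal not falling by more than 50%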
PfG6PD inh: PfG6PD (Plasmodium falciparum) enzyme inhibition; 350,000 compounds, 0.78% hits; AID 504690; PfGluPho enzyme, NADPH resazurin-diaphorase fluorescence; inhibition, % at 20 µM;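 active means inhibition reaching at least a set limit at 20 µM in the primary screen, cut at about 59% in these data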
H9c2 protect: protects H9c2 cardiomyocytes from peroxide injury; H2O2 injury protection, ATPLite, 2 h; protection from H2O2 cell death, % at 20 µM; 360,000 compounds, 0.63% hits; AID 588492;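 active means compounds giving at least 50% protection of heart cells from peroxide-induced death in the single-dose screen, raw or plate-pattern-corrected value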
PfGluPho conf: confirmation of Plasmodium falciparum G6PD inhibitors. shares compounds with PfG6PD inh. recombinant PfGluPho, NADPH-diaphorase-resazurin fluorescence. inhibition, % at 20 µM. 2,400 compounds, 34% hits. AID 504753;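 active means inhibition of at least 50% at 20 µM in any single replicate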
Diaph ctr 10uM: counter-screen for P. falciparum G6PD inhibitors: diaphorase inhibitors, oxidizers. diaphorase-coupled resazurin reduction, fluorescence, NADPH 10 uM. inhibition, % at 20 µM. 820 compounds, 39% hits. shares compounds with PfG6PD inh;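 active means average inhibition reaching 50% or more with the compound at 20 µM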;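 further: resorufin red fluorescence formed as diaphorase reduces resazurin using NADPH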
Diaph ctr 30uM: diaphorase inhibition or oxidation at 30 uM NADPH. Diaphorase/resazurin coupled assay, resorufin fluorescence. 820 compounds, 29% hits. AID 504863. inhibition, % at 20 µM. shares compounds with PfG6PD inh;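 active means inhibition averaging 50% or more, tested at 20 µM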
Hits are given with their value; i = inactive; nt = not tested or not shown. In the library only some 2.9% were active in any assay of this set; here they are far more common.

SMILES	NadD block	APOBEC3A inh	APOBEC3G inh	H9c2 TAG inh	PfG6PD inh	H9c2 protect	PfGluPho conf	others
CCOC(=O)C(=CNc1nc(-c2ccccc2)c(C(=O)Nc2ccc(-c3ccccc3)cc2)s1)C(=O)OCC	i	i	i	nt	i	i	nt
COc1ccc(NC(=S)Nc2ccc3nsnc3c2)cc1	i	i	i	nt	89	i	i
CC(=O)NC(c1ccc(F)c(F)c1)c1nc(-c2ccncc2)cs1 (stereo unspecified)	i	nt	nt	i	nt	i	nt
COc1ccc(C2C(Oc3ccccc3)C(=O)N2c2ccc(C)c(C)c2)cc1OC (stereo unspecified)	i	i	i	i	81.3	i	i
CCOC(=O)C(C)On1c(-c2cccc(Cl)c2)nc2ccc([N+](=O)[O-])cc21 (stereo unspecified)	i	i	i	i	64.5	i	i
CCOC(=O)COn1c(-c2cccc(Cl)c2)nc2ccc([N+](=O)[O-])cc21	i	i	i	i	109.7	i	i
Cc1cccc(NC(=O)c2ccc(N(C)C3CCCCC3)c([N+](=O)[O-])c2)n1	i	i	i	nt	59.8	i	i
CCOc1ccc(NC(=O)CSc2ccc3nnc(-c4cccnc4)n3n2)cc1	i	i	i	i	i	i	nt
O=C(Nc1ccc2ncccc2c1)c1ccccc1	i	i	i	i	i	i	nt
Cc1ccc(NC(=O)NC(=O)CN2CCN(c3ccc(O)cc3)CC2)c(C)c1	i	i	i	nt	72	i	i
O=C(CSc1ncn[nH]1)Nc1ccccc1Sc1ccc(Cl)cc1	i	i	i	nt	110.1	i	68.1	Diaph ctr 10uM=58.9;Diaph ctr 30uM=57.1
CCCCN(C)c1c(C)nc2ccc(C(=O)NCCOc3ccc(OC)cc3)cn12	i	nt	nt	i	nt	i	nt
O=C(/C=C/c1cccs1)Nc1nc(-c2ccccc2)cs1	i	i	i	nt	i	i	nt
Cc1ccc(-c2nnn(CC(=O)NCC3CC3)n2)o1	i	i	i	i	i	i	nt
COc1cccc(C(=O)Nn2c(-c3cccs3)nc3ccccc3c2=O)c1OC	i	i	i	i	i	i	nt
COc1cc(NCc2ccccc2)c2ncn(C(C)C)c2c1	i	i	i	i	61.1	i	55.7	Diaph ctr 10uM=i;Diaph ctr 30uM=i
COc1ccc2cc3cc(C(=O)NCCN4CCN(c5ccccc5F)CC4)oc3nc2c1	i	i	i	i	i	i	nt
COc1ccccc1/C=N/NC(=O)c1c(-c2ccccc2)noc1C	i	i	i	nt	87.0	i	65.7	Diaph ctr 10uM=83.9;Diaph ctr 30uM=63.6
FC(F)(F)c1ccc2c(c1)n(Cc1ccccc1)c1[n+]2CCCCC1	i	i	i	i	i	i	nt
O=C(O)CSc1nc2ccccc2o1	i	i	i	i	i	i	nt
O=C(/C=C/c1ccccc1)NC(NC(=S)Nc1ccc(Cl)cc1Cl)C(Cl)(Cl)Cl (stereo unspecified)	i	i	i	nt	62	i	i
O=C(Cc1cccc2ccccc12)N/N=C/c1ccc(Sc2nc3ccccc3s2)o1	i	i	i	i	74.2	i	i
Cc1ccc(/C=N/NC(=O)CSc2nc3ccccc3n2C)s1	i	i	i	i	117.1	i	87.2	Diaph ctr 10uM=93.3;Diaph ctr 30uM=79.3
Cc1cccc(NC(=O)c2ccc(N3CCCCC3)c([N+](=O)[O-])c2)n1	i	i	i	nt	97.8	i	i
CCc1ccc(NC(=O)C(C)OC(=O)CC(NC(C)=O)c2ccccc2)cc1 (stereo unspecified)	i	i	i	nt	i	i	nt
SMILES	NadD block	APOBEC3A inh	APOBEC3G inh	H9c2 TAG inh	PfG6PD inh	H9c2 protect	PfGluPho conf	others
CC1CCc2[nH]c3ccc(C(=O)N(C)CC(=O)Nc4ccccc4Cl)cc3c2C1 (stereo unspecified)	i	i	i	i	60	i	i
CC1=C(C(N)=O)C(c2ccccc2[N+](=O)[O-])n2ncnc2N1 (stereo unspecified)	i	i	i	nt	65.2	i	i
CCOC(=O)c1c(-c2ccc(OC)cc2)csc1NC(=O)CCN1C(=O)c2ccccc2C1=O	i	i	i	nt	62	i	i
O=C(/C=C/c1ccccc1Cl)NCCCn1ccnc1	i	i	i	i	i	i	nt
O=C(COc1cccc2ccccc12)Nc1ccc(Cl)cc1C(=O)O	i	nt	nt	i	75	i	64	Diaph ctr 10uM=60;Diaph ctr 30uM=i
COc1cc(/C=N/O)cc(Br)c1OCc1ccc(Cl)cc1	i	i	i	i	80.7	i	i
O=C(/C=C/c1cccs1)Nc1scc(-c2ccccc2)c1C(=O)O	i	nt	nt	i	70.0	i	i
CCCCOc1ccc(C2/C(=C(/O)c3ccc4c(c3)CC(C)O4)C(=O)C(=O)N2CCCN2CCOCC2)cc1OC (stereo unspecified)	i	i	i	i	i	i	nt
COc1cc(/C=C/c2ccc3cccc(O)c3n2)cc(OC)c1OC	i	i	i	nt	i	i	nt
COc1ccc(Br)cc1CNc1ccc2[nH]c(=O)[nH]c2c1	i	i	i	i	i	i	nt
COCCN(Cc1nc2ccccc2c(=O)[nH]1)C(=O)COc1c(C)cc(Cl)cc1C	i	i	i	i	72	i	i
COc1ccc(/C=N/NC(=O)c2cc(-c3ccccc3)nc3ccccc23)cc1O	i	i	i	nt	i	i	nt
CC(SCC(=O)Nc1ccccc1)c1nc2ccccc2c(=O)[nH]1 (stereo unspecified)	i	i	i	i	60.4	i	51.2	Diaph ctr 10uM=i;Diaph ctr 30uM=i
O=C(CN1CCN(C(C(=O)Nc2ccc(Cl)cc2C(F)(F)F)c2ccccc2)CC1)NC1CC1 (stereo unspecified)	i	i	i	i	i	i	nt
Cc1cc(-c2ccc(NS(=O)(=O)c3ccccc3)c(C)c2)ccc1NS(=O)(=O)c1ccccc1	i	nt	nt	i	i	i	nt
Cc1ccc(-n2c(SCC(=O)Nc3cc(C)on3)nc3c(c2=O)SC(C)C3)cc1 (stereo unspecified)	i	i	i	i	83.9	i	i
COc1cc(C(=O)Nc2scc(-c3ccc(C)cc3)c2C(=O)O)cc(OC)c1OC	i	i	i	i	76.4	i	i
O=C(Nc1ccc(N2CCOCC2)cc1)c1ccc2ncsc2c1	i	i	i	i	66.4	i	i
Cc1[nH]n(-c2ccccc2)c(=O)c1C=Nc1ccc(S(=O)(=O)N=C(N)N)cc1	i	i	i	i	i	i	nt
CCc1ccc(NC(=O)Nc2cc(C(=O)O)ccc2N2CC3CC(C2)c2cccc(=O)n2C3)cc1 (stereo unspecified)	i	i	i	nt	i	i	nt
O=C(Nc1ccc(SC(F)F)cc1)C12CCC(CC1)C2	i	i	i	nt	72	i	i
CC1(C(=O)N2CCC(CC3CC(c4cccc(Br)c4)=NO3)(C(=O)NCC3CCCCC3)CC2)CC1 (stereo unspecified)	i	i	i	i	i	i	nt
N#Cc1ccc2sn(-c3ccccc3)c(=O)c2c1	i	nt	nt	i	126.3	i	107.2	Diaph ctr 10uM=i;Diaph ctr 30uM=i
CCOc1cc(CNc2ccc(N3CCCC3)cc2)cc(Cl)c1OC	i	i	i	nt	84	i	63	Diaph ctr 10uM=i;Diaph ctr 30uM=i
Cc1ccc(-c2nnc3ccc(SCC(=O)N4CCc5ccccc54)nn23)cc1	i	i	i	i	i	i	nt
Cc1ccc(Nc2cc(C)nc(N3CCOCC3)n2)cc1	i	i	i	i	61.3	i	i
CCNc1nc(NC(C)C)nc(NS(=O)(=O)c2ccc(Cl)cc2)n1	i	i	i	nt	82.7	i	55.1	Diaph ctr 10uM=62.7;Diaph ctr 30uM=i
